14 molecules from PubChem BioAssay (NCATS) can be followed below.

For assay [1], the target named is Metallo-beta-lactamase type 2 (Klebsiella pneumoniae) (UniProt C7C422). Briefly: qHTS to identify inhibitors of the New Delhi Metallo-beta-lactamase (NDM): assay validation screen against the NCATS LOPAC Collection (AID 1794843).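 Further: nitrocefin turnover by NDM-1 measured as 485 nm absorbance at plateau.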 Conditions: NDM-1 enzyme, nitrocefin hydrolysis, absorbance 485 nm; series mostly up to 38.4 µM. The method in brief:
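Enzyme 2 nM final, 50 mM HEPES pH 7.0, 1 uM ZnSO4, 0.01% Tween20; cpds in DMSO, preincub w/ enzyme; + nitrocefin (50 uM stock); A485 at plateau; no-enzyme column as blank.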

The target of assay [2] is Phospholipid hydroperoxide glutathione peroxidase GPX4 (Homo sapiens) (UniProt P36969). Briefly: Primary qHTS Assay for Inhibitors of Recombinant Selenoprotein Glutathione Peroxidase 4 (GPX4) (AID 1845192). Further: nearly all actives have a fitted effect of over 65% in size. Conditions: recombinant GPX4, GR-coupled NADPH fluorescence, 15 min; series mostly up to 50 µM. The method in brief: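 GR-coupled assay: recombinant GPX4 preincubated 30 min with compound at room temperature; final 200 nM GPX4, 1 mM GSH, 0.5 mM cumene hydroperoxide, 0.5 mM NADPH, 100 nM GR, 0.01% BSA, pH 7.5 Tris. NADPH fluorescence (340/450 nm) read at 0 and 15 min.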

The target of assay [3] is Glutathione peroxidase 1 (Homo sapiens) (UniProt P07203). The assay can be described thus: Primary qHTS Assay for Inhibitors of Recombinant Selenoprotein Glutathione Peroxidase 1 (GPX1) (AID 1845191). Further: nearly all actives have a fitted effect of over 65% in size. The settings on record: recombinant GPX1, GR-coupled NADPH fluorescence, 15 min; series mostly up to 48.8 µM. The method in brief: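 GR-coupled assay: compounds preincubated 30 min at room temperature with GPX1, then reaction started with CHP; final 10 nM GPX1, 1 mM GSH, 0.5 mM CHP, 0.5 mM NADPH, 100 nM GR, 0.01% BSA, pH 7.5 Tris buffer. NADPH fluorescence (340/450 nm) read at 0 and 15 min.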

Assay [4] in a line: HepG2 viability counterscreen (readout 2: ATP content) against the NCATS DSHEA and TCM libraries (AID 1794840).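 Further: HepG2 cells exposed to substances for about 24 h.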 Conditions: ATP content luminescence; series mostly up to 27.3 µM. The essentials: (§1)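 1,000 HepG2 cells/well, 4 h attach; compounds ~24 h, 37C/5% CO2. Readout 1: GF-AFC 25 uM final, 30 min, fluorescence 380/510 nm. Readout 2: CellTiter-Glo, 30 min RT, luminescence.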

Assay [5] can be described thus: HepG2 viability counterscreen (readout 1: protease activity) against the NCATS DSHEA and TCM libraries (AID 1794841).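 Further: cells exposed to compounds for about 24 h before the protease read.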 The settings on record: qHTS concentration series; series mostly up to 27.3 µM. The method in brief: as §1
In assay [6] the target is Cytochrome P450 3A4 (Homo sapiens) (UniProt P08684). Briefly: qHTS for inhibitors of CYP3A4 against the NCATS DSHEA and TCM libraries (AID 1919971).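 Further: inhibition lowers luminescence from luciferin made by CYP3A4.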 The settings on record: recombinant CYP3A4 enzyme activity, luminescence qHTS; series mostly up to 34.1 µM. The method in brief:
(§2)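 Luminescent P450-Glo format: compounds preincubated 15 min with enzyme and luciferin substrate, reaction run 30-45 min after NADPH regeneration solution. Intraplate controls: ketoconazole for CYP3A4 and CYP2C19, sulfaphenazole for CYP2C9.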

Assay [7] addresses Cytochrome P450 2D6 (Homo sapiens) (UniProt P10635). The assay can be described thus: qHTS for inhibitors of CYP2D6 against the NCATS DSHEA and TCM libraries (AID 1919972). Conditions: CYP2D6 enzymatic inhibition, luminescence qHTS; series mostly up to 34.1 µM. The method in brief: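 Luminescent P450-Glo read-out of CYP2D6 turnover of a luciferin substrate after NADPH-driven reaction of 30-45 min at room temperature. Compounds were first preincubated 15 min with enzyme at titrated concentrations; quinidine was the intraplate control.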

For assay [8], the target named is Cytochrome P450 2C9 (Homo sapiens) (UniProt P11712). Briefly: qHTS for inhibitors of CYP2C9 against the NCATS DSHEA and TCM libraries (AID 1919973).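 Further: luminogenic pro-luciferin CYP2C9 substrate turned into luciferin with NADPH regeneration.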 Conditions: recombinant CYP2C9 enzyme activity, luminescence; series mostly up to 34.1 µM. The essentials: as §2
Assay [9] in a line: KB-3-1 P-gp reporter qHTS against the NCATS DSHEA and TCM libraries (AID 1919975). The settings on record: KB-3-1 parental cells, CellTiter-Glo luminescence viability, 72 h; series mostly up to 26.1 µM. The method in brief:
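CellTiter-Glo luminescence viability readout; KB-3-1 parental cells, 500/well, attached ~4 h, then compound for ~72 h, 37C, 5% CO2. Bortezomib intraplate control.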

Assay [10] can be described thus: qHTS Counterscreen for compound interference against the NCATS DSHEA and TCM libraries (AID 1919978).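 Further: compounds preincubated with 1 µM D-luciferin or buffer before detection reagent.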 The settings on record: firefly luciferase detection reagent interference, luminescence. The essentials:
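Luminescence counterscreen for detection-kit interference: compounds at 19.5 nM–39.8 uM final, 15 min RT with 1 uM D-luciferin or buffer only; detection reagent added, 30 min RT, then read.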

Assay [11] in a line: Dual reporter qHTS for agonist of Pregnane X Receptor (hPXR) against the NCATS DSHEA and TCM libraries: Fluorescence readout (AID 1920058). The settings on record: PXR dual reporter cells; series mostly up to 40 µM. The essentials:
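hPXR-Luc HepG2 cells, 2000/well in charcoal-stripped serum, attached 5 h, dosed for ~24 h at 37 °C. Fluorescence read is CellTiter-Fluor viability (Ex/Em 405/540 nm); rifampicin positive, tetraoctyl ammonium bromide (92 µM) cytotoxicity controls.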

The target of assay [12] is Nuclear receptor subfamily 1 group I member 2 (Homo sapiens) (UniProt O75469). Briefly: Dual reporter qHTS for agonist of Pregnane X Receptor (hPXR) against the NCATS DSHEA and TCM libraries: Luminescence readout (AID 1920059). The settings on record: hPXR dual reporter cells, luciferase luminescence agonist; series mostly up to 40 µM. The essentials:
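hPXR-Luc HepG2 cells, 2000/well in 5% charcoal-stripped FBS medium, attached 5 h, then exposed 24 h at 37C to compounds. Viability by CellTiter-Fluor, then luciferase luminescence with ONE-Glo.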

Assay [13] in a line: Dual reporter qHTS for antagonist of Pregnane X Receptor (hPXR) against the NCATS DSHEA and TCM libraries: Fluorescence Readout (AID 1920061). The settings on record: PXR dual reporter cells, antagonist mode; series mostly up to 40 µM. The method in brief:
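HepG2 hPXR-Luc, 2000 cells/well, charcoal-stripped FBS medium; 5 h attach; RIF 2 uM final; 24 h 37C/5% CO2; CellTiter-Fluor 1 h, fluor 405/540; ONE-Glo 30 min RT, lum.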

A short description of assay [14]: qHTS drug screen for cell cycle checkpoint inhibitors in PARPi-resistant BRCA-mutant ovarian cancer cell lines. (AID 1963452; calls by dose curve). Conditions: PEO1/OlaR viability, CellTiter-Glo luminescence, 96 h, stronger effect = lower value. The essentials: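 PEO1, PEO4 and PEO1/OlaR ovarian cancer cells, 600 per well, exposed 96 h at 37C to a dilution series. Viability read by CellTiter-Glo luminescence, normalized to DMSO and empty wells; activity summarized as Z-AUC.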

Records with an inconclusive call do not appear. Where a call stands in place of a potency, no number is given. Activity calls are given as the source filed them. Unless noted, the call rests on the fitted dose curve; in most records, active means well fitted curve in the direction sought with a large enough effect; inconclusive means small, poorly fitted or top-dose-only effect, or another doubt; inactive means no such curve, though single readings can be large; an effect the other way counts as inactive or inconclusive.

Sequence of Metallo-beta-lactamase type 2 (Klebsiella pneumoniae) (C7C422 whole entry, looked up): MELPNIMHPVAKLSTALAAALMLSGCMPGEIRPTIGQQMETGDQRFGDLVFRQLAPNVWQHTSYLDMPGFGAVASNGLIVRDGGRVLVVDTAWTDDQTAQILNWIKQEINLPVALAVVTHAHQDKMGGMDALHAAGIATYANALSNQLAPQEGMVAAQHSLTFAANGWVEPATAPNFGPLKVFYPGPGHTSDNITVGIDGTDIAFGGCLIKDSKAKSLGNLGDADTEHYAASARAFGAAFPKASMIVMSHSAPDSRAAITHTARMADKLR
Sequence of Glutathione peroxidase 1 (Homo sapiens) (P07203 whole entry, looked up): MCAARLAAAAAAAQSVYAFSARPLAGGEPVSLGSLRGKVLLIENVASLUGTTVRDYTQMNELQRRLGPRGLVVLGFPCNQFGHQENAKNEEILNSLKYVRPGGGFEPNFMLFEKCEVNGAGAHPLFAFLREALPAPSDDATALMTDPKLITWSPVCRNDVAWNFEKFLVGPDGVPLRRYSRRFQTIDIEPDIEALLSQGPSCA
Sequence of Phospholipid hydroperoxide glutathione peroxidase GPX4 (Homo sapiens) (P36969 whole entry, looked up): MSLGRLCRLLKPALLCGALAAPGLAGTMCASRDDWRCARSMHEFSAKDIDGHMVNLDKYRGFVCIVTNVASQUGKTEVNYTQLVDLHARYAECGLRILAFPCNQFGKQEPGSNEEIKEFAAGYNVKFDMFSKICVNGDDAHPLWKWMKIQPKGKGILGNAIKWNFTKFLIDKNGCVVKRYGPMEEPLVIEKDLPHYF
Sequence of Cytochrome P450 2C9 (Homo sapiens) (P11712 whole entry, looked up): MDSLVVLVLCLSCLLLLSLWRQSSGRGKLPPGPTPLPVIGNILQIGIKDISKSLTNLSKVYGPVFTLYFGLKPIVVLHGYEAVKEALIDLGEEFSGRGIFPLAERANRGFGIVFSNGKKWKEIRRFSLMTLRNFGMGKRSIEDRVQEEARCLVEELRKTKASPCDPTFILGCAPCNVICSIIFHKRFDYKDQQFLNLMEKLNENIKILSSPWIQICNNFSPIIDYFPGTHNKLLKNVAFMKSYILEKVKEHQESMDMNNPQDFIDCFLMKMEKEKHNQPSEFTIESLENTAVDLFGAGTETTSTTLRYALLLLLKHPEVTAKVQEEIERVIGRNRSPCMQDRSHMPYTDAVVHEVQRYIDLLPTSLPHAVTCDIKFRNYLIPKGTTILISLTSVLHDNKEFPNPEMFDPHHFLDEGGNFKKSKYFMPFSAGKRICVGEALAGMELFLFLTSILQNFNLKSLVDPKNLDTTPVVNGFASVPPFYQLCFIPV
Sequence of Cytochrome P450 3A4 (Homo sapiens) (P08684 whole entry, looked up): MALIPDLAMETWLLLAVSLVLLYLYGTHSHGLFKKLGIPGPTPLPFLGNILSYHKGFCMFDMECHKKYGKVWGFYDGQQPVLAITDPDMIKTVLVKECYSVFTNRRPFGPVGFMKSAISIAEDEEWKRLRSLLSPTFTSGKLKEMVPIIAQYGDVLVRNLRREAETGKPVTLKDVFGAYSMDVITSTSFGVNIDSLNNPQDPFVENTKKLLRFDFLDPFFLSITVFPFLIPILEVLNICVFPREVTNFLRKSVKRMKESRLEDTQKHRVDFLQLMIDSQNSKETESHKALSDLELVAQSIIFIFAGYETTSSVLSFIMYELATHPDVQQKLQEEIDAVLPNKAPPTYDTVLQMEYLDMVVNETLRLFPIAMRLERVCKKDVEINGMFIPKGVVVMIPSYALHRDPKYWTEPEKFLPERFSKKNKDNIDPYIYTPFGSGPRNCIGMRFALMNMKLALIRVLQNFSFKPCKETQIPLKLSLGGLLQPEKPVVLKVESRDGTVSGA
Sequence of Nuclear receptor subfamily 1 group I member 2 (Homo sapiens) (O75469 whole entry, looked up): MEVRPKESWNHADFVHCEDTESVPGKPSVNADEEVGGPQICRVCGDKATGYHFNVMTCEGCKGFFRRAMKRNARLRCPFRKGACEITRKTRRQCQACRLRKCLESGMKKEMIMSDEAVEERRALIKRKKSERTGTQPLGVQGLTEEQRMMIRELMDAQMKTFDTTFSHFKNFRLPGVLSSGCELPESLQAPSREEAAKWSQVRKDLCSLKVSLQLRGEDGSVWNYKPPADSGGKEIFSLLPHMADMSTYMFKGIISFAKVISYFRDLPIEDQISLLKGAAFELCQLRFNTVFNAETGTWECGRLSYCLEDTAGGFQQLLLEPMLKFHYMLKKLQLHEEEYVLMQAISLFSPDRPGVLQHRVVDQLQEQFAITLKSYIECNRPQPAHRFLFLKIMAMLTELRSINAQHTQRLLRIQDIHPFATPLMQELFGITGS
Sequence of Cytochrome P450 2D6 (Homo sapiens) (P10635 whole entry, looked up): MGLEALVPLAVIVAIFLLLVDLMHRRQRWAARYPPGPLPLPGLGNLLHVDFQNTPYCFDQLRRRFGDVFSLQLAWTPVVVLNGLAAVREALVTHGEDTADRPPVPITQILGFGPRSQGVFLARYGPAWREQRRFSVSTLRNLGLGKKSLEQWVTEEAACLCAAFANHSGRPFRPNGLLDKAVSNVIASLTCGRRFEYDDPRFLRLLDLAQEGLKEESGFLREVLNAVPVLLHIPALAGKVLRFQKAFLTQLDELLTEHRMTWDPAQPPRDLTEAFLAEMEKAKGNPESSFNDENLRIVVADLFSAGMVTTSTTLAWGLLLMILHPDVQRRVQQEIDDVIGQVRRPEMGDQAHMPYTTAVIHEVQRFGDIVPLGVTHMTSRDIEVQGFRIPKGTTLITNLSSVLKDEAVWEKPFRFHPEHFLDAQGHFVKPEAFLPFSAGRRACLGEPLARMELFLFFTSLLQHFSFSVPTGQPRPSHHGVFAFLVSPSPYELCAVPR

In the case of `C[N+]1(CCCCC[N+]2(C)CCCC2)CCCC1`, in assay [1], the result was inactive. Also, in assay [2], the Potency entry was “inactive”.

With `CCN1CCCC1=O`, the Potency result in assay [3] is “inactive”.

Turning to `N[C@H](Cc1c[nH]c2ccccc12)C(=O)O`, the Potency entry in assay [3] is “inactive”.

In the case of `O=C(O)c1cc2cc(Cc3cccnc3)ccc2o1`, the molecule was classed as inactive in [1]. The Potency entry in assay [3] and in [2] was “inactive” in each case.

`Nc1ccc(C(=O)O)cc1`: the molecule was called inactive in [4], in assay [5], in assay [6], in assay [7], in [8] and in assay [9]. For the same molecule, the outcome in assay [11], in assay [12] and in assay [13] was inactive. For the same molecule, the Potency entry in assay [3] was “inactive”. Further, the max response in assay [10] was -2.08% (inactive).

For the molecule `CC(=O)CC(c1ccc([N+](=O)[O-])cc1)c1c(O)c2ccccc2oc1=O` (configuration not stated), the Potency entry in assay [3] is “inactive”.

Consider `CC(C)COC(=O)OCN1C(=O)CN(CCN2CC(=O)N(COC(=O)OCC(C)C)C(=O)C2)CC1=O`, for which, in assay [3], the Potency result is “inactive”.

For the molecule `CN1C2CCC1CC(OC(=O)c1c[nH]c3ccccc13)C2` (configuration not stated), the call in assay [1] was inactive. Further, the Potency result in assay [3] and in [2] was “inactive” in each case.

Turning to `C[C@]12C=CC(=O)C=C1[C@@H](F)C[C@@H]1[C@@H]2[C@@H](O)C[C@@]2(C)[C@H]1CC[C@]2(O)C(=O)CO`, the Potency result in [3] is “inactive”.

As to `C[C@]12CC[C@@H]3c4ccc(O)cc4CC[C@H]3[C@@H]1CC[C@@H]2O`, the result in [1] was inactive. For the same molecule, the Potency result in assay [2] is “inactive”. Also, the Z-AUC in assay [14] was 0.573 (inactive); in assay [14] (measured here: PEO1 parental Z-AUC), 0.0962; in assay [14] (measured here: PEO4 Z-AUC) it was 0.419.

Take `C#C[C@]1(O)CC[C@H]2[C@@H]3CCc4cc(OC5CCCC5)ccc4[C@H]3CC[C@@]21C`: the Potency entry in assay [3] is “inactive”.

With `CC(O)(P(=O)(O)O)P(=O)(O)O`, the Potency entry in assay [3] is “inactive”.

For `Oc1ccc(O)cc1`, the call in assay [1] was inactive. For the same molecule, the Potency entry in [3] and in assay [2] was “inactive” throughout.

With `CCCC1O[C@@H]2C[C@H]3[C@@H]4CCC5=CC(=O)C=C[C@]5(C)[C@H]4[C@@H](O)C[C@]3(C)[C@]2(C(=O)CO)O1` (some centres not stated), in [1], the result was inactive. Moreover, the Potency result in assay [3] and in [2] was “inactive” throughout.
